Reference: PubChem BioAssay (NCATS)
The source made the active and inactive calls. Calls come from the whole dose curve; as a rule, active = well fitted curve in the direction sought with a large enough effect; inconclusive = small, poorly fitted or top-dose-only effect, or another doubt; inactive = no such curve, though single readings can be large; an effect the other way counts as inactive or inconclusive.

target: Alpha-galactosidase (Coffea arabica) (UniProt Q42656); assay: Counterscreen for Glucocerebrosidase Inhibitors: qHTS Assay for Coffee Bean alpha-Galactosidase at pH 4.5 (AID 957); settings: purified coffee bean alpha-galactosidase, fluorogenic substrate; series mostly up to 76.9 µM; activity change, negative = inhibition: at the top concentration;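 note: plate controls were enzyme alone for no effect and no enzyme for full effect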
Sequence (Q42656 whole entry, looked up): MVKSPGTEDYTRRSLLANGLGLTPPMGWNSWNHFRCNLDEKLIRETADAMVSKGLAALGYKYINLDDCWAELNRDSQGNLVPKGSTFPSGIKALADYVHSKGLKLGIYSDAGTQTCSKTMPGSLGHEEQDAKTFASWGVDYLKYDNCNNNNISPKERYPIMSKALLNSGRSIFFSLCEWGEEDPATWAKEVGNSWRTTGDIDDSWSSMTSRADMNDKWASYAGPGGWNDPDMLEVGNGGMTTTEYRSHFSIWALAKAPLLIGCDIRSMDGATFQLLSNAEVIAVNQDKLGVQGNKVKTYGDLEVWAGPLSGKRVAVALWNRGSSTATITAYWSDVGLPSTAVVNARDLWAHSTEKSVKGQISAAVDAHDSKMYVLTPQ
Outline: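 Quantitative HTS of compounds (0.7 nM to 77 uM) against coffee bean alpha-galactosidase at pH 4.5, measuring 4-methylumbelliferone fluorescence released from 80 uM substrate.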

SMILES	activity change, negative = inhibition	outcome
Nc1ccc(CCNc2ncnc3c2ncn3[C@@H]2O[C@@H](CO)[C@H](O)[C@@H]2O)cc1	2.09% (inactive)	
CC(C)(Oc1ccc([C@@H]2CC2(Cl)Cl)cc1)C(=O)O	-2.9% (inactive)	
C[C@@H](CN1c2ccccc2Sc2ccccc21)N(C)C	-2.3% (inactive)	
C[C@H](N)C1CCC(C(=O)Nc2ccncc2)CC1 (stereo partly drawn)	-1.96% (inactive)	
CN1[C@@H]2CC[C@H]1CC(OC(=O)[C@@H](CO)c1ccccc1)C2 (stereo partly drawn)		inactive
COc1cc([C@H](O)C(=O)O)ccc1O	-1.06% (inactive)	
O=C(O)[C@H]1CN(CCCP(=O)(O)O)CCN1	-0.014% (inactive)	
CO/N=C(\C(=O)N[C@@H]1C(=O)N2C(C(=O)O)=C(COC(C)=O)CS[C@@H]12)c1csc(N)n1	1.34% (inactive)	
C[C@H](O)[C@H](O)[C@@H]1CNc2nc(N)[nH]c(=O)c2N1	4.72% (inactive)	
O=C1O/C(=C\Br)CC[C@@H]1c1cccc2ccccc12	-0.716% (inactive)	
O=C1N=C(O)CN1/N=C\c1ccc(-c2ccc([N+](=O)[O-])cc2)o1	-1.46% (inactive)	
O=c1cc(O)cc(/C=C\c2ccc(O)c(O)c2)o1	-10.9% (inactive)	
C[C@@H]1C(=O)N(C)C(=O)c2nc[nH]c21	-1.88% (inactive)	
Cn1cc(C(F)(F)F)nc1-c1ccc(OC[C@@H](O)CNCCOc2ccc(O)c(C(N)=O)c2)cc1	3.99% (inactive)	
CCCCOc1cc(C[C@@H]2CNC(=O)N2)ccc1OC	-0.887% (inactive)	
CC[C@H](NC(C)C)[C@H](O)c1ccc(O)c(O)c1	-2.23% (inactive)	
O=C(NC[C@H]1CCCCN1)c1cc(OCC(F)(F)F)ccc1OCC(F)(F)F	1.57% (inactive)	
CN1CCc2cc(O)c(O)cc2[C@H](c2ccccc2)C1	0.723% (inactive)	
COc1cc2c(cc1O)CC[C@@H]1[C@@H]2CC[C@@]2(C)[C@H](O)CC[C@H]12	-1.12% (inactive)	
O=C1[C@@H]2C=CC=CC2=NC(=S)N1CCN1CCC(=C(c2ccc(F)cc2)c2ccc(F)cc2)CC1	-4.15% (inactive)	

SMILES	activity change, negative = inhibition	outcome
COc1ccc(NC(=O)/C=C\c2ccc(Cl)cc2)cc1	-10.8% (inactive)	
C[C@@H](CN1CCC(Cc2ccccc2)CC1)[C@H](O)c1ccc(O)cc1	-0.625% (inactive)	
NC[C@H](O)C1CCCCCCC1	-1.27% (inactive)	
COc1cc([C@H](O)CO)ccc1O	-1.11% (inactive)	
C=C[C@@]1(C)CC(=O)[C@@]2(O)[C@@]3(C)[C@H](O)CCC(C)(C)[C@@H]3[C@H](O)[C@H](OC(C)=O)[C@]2(C)O1	-1.1% (inactive)	
O[C@H](CN1CCN(c2cccc(Cl)c2)CC1)C(c1ccccc1)c1ccccc1	-6.68% (inactive)	
C[C@]1(C2CCCC2)Cc2cc(OCC(=O)O)c(Cl)c(Cl)c2C1=O	0.194% (inactive)	
O=C1NC(O)=NC1(c1ccccc1)c1ccccc1	4.05% (inactive)	
NC(=S)NCCC[C@@H](N)C(=O)O	3.04% (inactive)	
CCN1CCC[C@@H]1CNC(=O)c1c(O)c(Cl)cc(Cl)c1OC	-0.0171% (inactive)	
O[C@@](CCN1CCCCC1)(c1ccccc1)C1CCCCC1	-0.724% (inactive)	
CC(=O)/C(C)=N\O	-1.53% (inactive)	
NCC[C@H]1CCC[C@H](CCN)N1	-1.17% (inactive)	
CN1CCN([C@@H]2Cc3ccccc3Sc3ccc(Cl)cc32)CC1	-7.21% (inactive)	
CNC(=O)[C@@H]1O[C@@H](n2cnc3c(N)ncnc32)[C@@H](O)[C@H]1O	1.89% (inactive)	
O=C(O)CC[C@@H](NC(=O)c1ccccc1C(=O)O)C(=O)O	3.46% (inactive)	
CC(C)COC[C@H](CN(Cc1ccccc1)c1ccccc1)N1CCCC1	-10.6% (inactive)	
CN=C(NC#N)Nc1ccc(C2=NNC(=O)C[C@@H]2C)cc1	0.312% (inactive)	
N[C@H](CCCP(=O)(O)O)C(=O)O	-1.15% (inactive)	

target: Alpha-galactosidase (Coffea arabica) (UniProt Q42656); assay: Counterscreen for Glucocerebrosidase Inhibitors: qHTS Assay for Coffee Bean alpha-Galactosidase at pH 5.9 (AID 998); settings: coffee bean alpha-galactosidase enzyme assay; series mostly up to 76.9 µM; activity, negative = inhibition: at the top concentration;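 note: plate controls were uninhibited enzyme for no effect and no-enzyme basal signal for full effect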
Outline: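 Fluorogenic 4-MU substrate hydrolysis, 80 uM substrate and 2 nM coffee bean alpha-galactosidase, pH 5.9 citrate buffer, 20 min at room temperature, then NaOH/glycine stop. Titration 0.7 nM–77 uM, normalized to no-enzyme and enzyme controls, AC50 via Hill equation.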

SMILES	activity, negative = inhibition	outcome
Nc1ccc(CCNc2ncnc3c2ncn3[C@@H]2O[C@@H](CO)[C@H](O)[C@@H]2O)cc1	2.01% (inactive)	
CC(C)(Oc1ccc([C@@H]2CC2(Cl)Cl)cc1)C(=O)O	4.64% (inactive)	
C[C@@H](CN1c2ccccc2Sc2ccccc21)N(C)C	-4.27% (inactive)	
C[C@H](N)C1CCC(C(=O)Nc2ccncc2)CC1 (stereo partly drawn)	-1.9% (inactive)	
CN1[C@@H]2CC[C@H]1CC(OC(=O)[C@@H](CO)c1ccccc1)C2 (stereo partly drawn)		inactive
COc1cc([C@H](O)C(=O)O)ccc1O	0.0938% (inactive)	
O=C(O)[C@H]1CN(CCCP(=O)(O)O)CCN1	3.52% (inactive)	
CO/N=C(\C(=O)N[C@@H]1C(=O)N2C(C(=O)O)=C(COC(C)=O)CS[C@@H]12)c1csc(N)n1	2.28% (inactive)	
C[C@H](O)[C@H](O)[C@@H]1CNc2nc(N)[nH]c(=O)c2N1	1.93% (inactive)	
O=C1O/C(=C\Br)CC[C@@H]1c1cccc2ccccc12	5.4% (inactive)	
O=C1N=C(O)CN1/N=C\c1ccc(-c2ccc([N+](=O)[O-])cc2)o1	-4.63% (inactive)	
O=c1cc(O)cc(/C=C\c2ccc(O)c(O)c2)o1	-9.52% (inactive)	
C[C@@H]1C(=O)N(C)C(=O)c2nc[nH]c21	-0.52% (inactive)	
Cn1cc(C(F)(F)F)nc1-c1ccc(OC[C@@H](O)CNCCOc2ccc(O)c(C(N)=O)c2)cc1	-0.0895% (inactive)	
CCCCOc1cc(C[C@@H]2CNC(=O)N2)ccc1OC	-0.411% (inactive)	
CC[C@H](NC(C)C)[C@H](O)c1ccc(O)c(O)c1	-2.48% (inactive)	
O=C(NC[C@H]1CCCCN1)c1cc(OCC(F)(F)F)ccc1OCC(F)(F)F	0.186% (inactive)	
CN1CCc2cc(O)c(O)cc2[C@H](c2ccccc2)C1	0.711% (inactive)	
COc1cc2c(cc1O)CC[C@@H]1[C@@H]2CC[C@@]2(C)[C@H](O)CC[C@H]12	3.12% (inactive)	
O=C1[C@@H]2C=CC=CC2=NC(=S)N1CCN1CCC(=C(c2ccc(F)cc2)c2ccc(F)cc2)CC1	-4.02% (inactive)	

SMILES	activity, negative = inhibition	outcome
COc1ccc(NC(=O)/C=C\c2ccc(Cl)cc2)cc1	-6.89% (inactive)	
C[C@@H](CN1CCC(Cc2ccccc2)CC1)[C@H](O)c1ccc(O)cc1	-2.88% (inactive)	
NC[C@H](O)C1CCCCCCC1	-0.8% (inactive)	
COc1cc([C@H](O)CO)ccc1O	1.71% (inactive)	
C=C[C@@]1(C)CC(=O)[C@@]2(O)[C@@]3(C)[C@H](O)CCC(C)(C)[C@@H]3[C@H](O)[C@H](OC(C)=O)[C@]2(C)O1	-2.12% (inactive)	
O[C@H](CN1CCN(c2cccc(Cl)c2)CC1)C(c1ccccc1)c1ccccc1	-10.7% (inactive)	
C[C@]1(C2CCCC2)Cc2cc(OCC(=O)O)c(Cl)c(Cl)c2C1=O	1.36% (inactive)	
O=C1NC(O)=NC1(c1ccccc1)c1ccccc1	1.94% (inactive)	
NC(=S)NCCC[C@@H](N)C(=O)O	0.766% (inactive)	
CCN1CCC[C@@H]1CNC(=O)c1c(O)c(Cl)cc(Cl)c1OC	0.588% (inactive)	
O[C@@](CCN1CCCCC1)(c1ccccc1)C1CCCCC1	-1.02% (inactive)	
CC(=O)/C(C)=N\O	-0.805% (inactive)	
NCC[C@H]1CCC[C@H](CCN)N1	4.41% (inactive)	
CN1CCN([C@@H]2Cc3ccccc3Sc3ccc(Cl)cc32)CC1	-3.82% (inactive)	
CNC(=O)[C@@H]1O[C@@H](n2cnc3c(N)ncnc32)[C@@H](O)[C@H]1O	-0.995% (inactive)	
O=C(O)CC[C@@H](NC(=O)c1ccccc1C(=O)O)C(=O)O	0.35% (inactive)	
CC(C)COC[C@H](CN(Cc1ccccc1)c1ccccc1)N1CCCC1	-3.81% (inactive)	
CN=C(NC#N)Nc1ccc(C2=NNC(=O)C[C@@H]2C)cc1	4.59% (inactive)	
N[C@H](CCCP(=O)(O)O)C(=O)O	-0.069% (inactive)	
